Measured values as given in PubChem BioAssay.
The source made the active and inactive calls.

Experiments:
[1] = compounds binding Alexa647 anti-His antibody – biochemical, small-molecule microarray, 635 nm fluorescence, artefact control for SMM control protein annotation, primary screen (AID 1128); conditions: higher = more signal;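 also: score merges feature fluorescence with signal-to-noise for each printed compound spot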
[2] = tested on: Human papillomavirus type 1a E7 protein (residues 1-88); experiment: HPV1a E7 small-molecule binders, primary screen, biochemical, small-molecule microarray, residues 1-88, 635 nm (AID 1129); conditions: small-molecule microarray binding, fluorescence 635 nm; higher = more signal
[3] = molecular target: Focal adhesion kinase 1 (Homo sapiens) (UniProt Q05397); experiment: PTK2 protein binding on printed compound slides – biochemical, small-molecule microarray, 635/667 nm fluorescence, BSA, DTT, primary screen (AID 1130); conditions: 635 nm fluorescence, higher = more signal;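 also: composite of spot emission at 667 nm and signal to noise over triplicate slides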
Focal adhesion kinase 1 (Homo sapiens), sequence (Q05397 whole entry, looked up): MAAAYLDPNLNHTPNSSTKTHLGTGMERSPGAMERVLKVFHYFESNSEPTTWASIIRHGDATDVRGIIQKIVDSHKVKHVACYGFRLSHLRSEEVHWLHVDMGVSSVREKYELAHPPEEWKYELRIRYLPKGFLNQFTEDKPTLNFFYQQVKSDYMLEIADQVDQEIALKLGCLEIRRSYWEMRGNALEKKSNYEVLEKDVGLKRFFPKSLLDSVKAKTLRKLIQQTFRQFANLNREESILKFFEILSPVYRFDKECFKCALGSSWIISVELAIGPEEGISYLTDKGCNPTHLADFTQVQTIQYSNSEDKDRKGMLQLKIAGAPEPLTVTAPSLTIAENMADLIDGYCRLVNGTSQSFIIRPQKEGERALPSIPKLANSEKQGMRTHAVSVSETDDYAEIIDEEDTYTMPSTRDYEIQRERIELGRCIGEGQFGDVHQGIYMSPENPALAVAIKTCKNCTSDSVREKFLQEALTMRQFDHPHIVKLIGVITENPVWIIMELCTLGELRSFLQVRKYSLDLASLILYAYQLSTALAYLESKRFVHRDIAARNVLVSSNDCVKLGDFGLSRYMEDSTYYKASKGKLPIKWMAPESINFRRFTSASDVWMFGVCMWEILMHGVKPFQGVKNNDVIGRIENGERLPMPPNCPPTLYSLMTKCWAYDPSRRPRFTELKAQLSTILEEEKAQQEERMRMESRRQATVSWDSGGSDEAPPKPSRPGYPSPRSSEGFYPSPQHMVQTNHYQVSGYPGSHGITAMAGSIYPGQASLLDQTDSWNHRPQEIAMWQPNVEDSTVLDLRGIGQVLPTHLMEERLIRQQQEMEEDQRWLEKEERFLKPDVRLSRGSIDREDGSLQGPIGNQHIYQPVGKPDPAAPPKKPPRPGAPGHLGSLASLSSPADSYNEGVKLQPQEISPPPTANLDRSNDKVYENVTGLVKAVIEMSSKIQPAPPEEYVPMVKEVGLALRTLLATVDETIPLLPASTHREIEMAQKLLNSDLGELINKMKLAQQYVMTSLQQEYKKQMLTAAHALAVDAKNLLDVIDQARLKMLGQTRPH

[4] = tested on: Fibrinogen (Alexa647-labelled); experiment: Alexa647-fibrinogen binding to printed small molecules – biochemical, small-molecule microarray, 635/667 nm fluorescence, artefact control for SMM control-protein annotation, profiling panel (AID 1131); conditions: fibrinogen-A647 binding fluorescence, higher = more signal;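 also: z-score merges 667 nm fluorescence with per-spot signal-to-noise over triplicate slides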
[5] = molecular target: Follistatin (Homo sapiens) (UniProt P19883); experiment: FST protein binding to printed compounds – biochemical, small-molecule microarray, 635/667 nm fluorescence, primary screen (AID 1132); conditions: 635 nm fluorescence, higher = more signal
Follistatin (Homo sapiens), sequence (P19883 whole entry, looked up): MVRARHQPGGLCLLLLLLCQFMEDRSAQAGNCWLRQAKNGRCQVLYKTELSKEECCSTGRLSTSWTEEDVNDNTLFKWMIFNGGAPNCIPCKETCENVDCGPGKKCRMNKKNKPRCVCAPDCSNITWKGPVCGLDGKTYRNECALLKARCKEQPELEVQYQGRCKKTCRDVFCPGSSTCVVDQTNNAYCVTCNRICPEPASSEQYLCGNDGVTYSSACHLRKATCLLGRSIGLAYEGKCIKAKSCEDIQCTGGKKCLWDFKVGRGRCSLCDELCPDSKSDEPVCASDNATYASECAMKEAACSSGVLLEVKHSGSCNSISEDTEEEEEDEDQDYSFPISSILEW

[6] = molecular target: Fibroblast growth factor 2 (Homo sapiens) (UniProt P09038); experiment: basic fibroblast growth factor binding to printed compounds – biochemical, small-molecule microarray, 635/667 nm fluorescence, primary screen (AID 1133); conditions: FGF2, fluorescence 635/667, higher = more signal
Fibroblast growth factor 2 (Homo sapiens), sequence (P09038 whole entry, looked up): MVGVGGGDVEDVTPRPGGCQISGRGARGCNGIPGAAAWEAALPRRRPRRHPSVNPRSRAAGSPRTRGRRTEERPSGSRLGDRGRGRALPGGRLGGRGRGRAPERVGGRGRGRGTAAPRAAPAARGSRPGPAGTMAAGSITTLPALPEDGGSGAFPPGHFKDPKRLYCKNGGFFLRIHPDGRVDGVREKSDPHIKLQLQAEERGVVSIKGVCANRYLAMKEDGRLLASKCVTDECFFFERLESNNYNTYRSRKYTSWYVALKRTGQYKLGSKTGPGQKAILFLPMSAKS

[7] = JC-1 mitochondrial potential readout, lung cancer cells – cell-based, A549, JC-1 fluorescence, basal, 24 h, 100 nL, profiling panel (AID 1138); conditions: higher = more signal;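 also: A549 lung adenocarcinoma cells under basal conditions with no added stimulus; test concentration not given here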
[8] = tested on: Lefty1; experiment: Lefty1 protein binding to printed compounds – biochemical, small-molecule microarray, 635/667 nm fluorescence, primary screen (AID 1139); conditions: fluorescence 635/667, higher = more signal
[9] = tested on: wheat germ agglutinin (Triticum aestivum), Alexa647-labelled; experiment: Alexa647-WGA lectin binding to printed small molecules – biochemical, small-molecule microarray, 635/667 nm fluorescence, artefact control for SMM control-protein annotation, profiling panel (AID 1140); conditions: WGA-A647 binding, 635 nm fluorescence, higher = more signal;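 also: score merges 667 nm feature emission with signal to noise over triplicate slides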
[10] = molecular target: Luciferin 4-monooxygenase (Photinus pyralis) (UniProt P08659); experiment: inhibition of purified Photinus pyralis luciferase – biochemical, luminescence, purified enzyme, 2006 set, primary screen (AID 1141); conditions: purified firefly luciferase, SteadyGlo luminescence, 30 min; higher = more signal, called active from +8 up or from −8 down;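 also: cell-free assay with purified firefly luciferase at 100 ng per well in PBS; test concentration not given here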
Luciferin 4-monooxygenase (Photinus pyralis), sequence (P08659 whole entry, looked up): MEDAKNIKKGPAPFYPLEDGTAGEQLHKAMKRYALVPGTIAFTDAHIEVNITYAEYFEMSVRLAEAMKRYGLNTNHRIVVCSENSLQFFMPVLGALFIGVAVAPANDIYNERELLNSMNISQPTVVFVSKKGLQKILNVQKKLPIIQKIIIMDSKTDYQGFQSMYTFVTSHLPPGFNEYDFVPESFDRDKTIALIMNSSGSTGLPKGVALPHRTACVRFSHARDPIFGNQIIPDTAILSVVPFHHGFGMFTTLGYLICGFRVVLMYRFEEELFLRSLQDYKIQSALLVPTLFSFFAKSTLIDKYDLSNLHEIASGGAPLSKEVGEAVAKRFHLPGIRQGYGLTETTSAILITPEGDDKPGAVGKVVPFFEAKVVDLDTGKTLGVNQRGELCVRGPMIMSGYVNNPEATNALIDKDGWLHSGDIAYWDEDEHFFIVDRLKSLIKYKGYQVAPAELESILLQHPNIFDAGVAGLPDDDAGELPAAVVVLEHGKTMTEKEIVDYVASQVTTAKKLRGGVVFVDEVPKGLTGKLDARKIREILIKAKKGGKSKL

| SMILES | composite z-score [1] | composite z-score [2] | composite z-score [3] | composite z-score [4] | composite z-score [5] | composite z-score [6] | z-score [7] | composite z-score [8] | composite z-score [9] | z-score [10] |
| --- | --- | --- | --- | --- | --- | --- | --- | --- | --- | --- |
| CCCCCN1CC=CC23O[C@@H]4/C=C\CCCOC(=O)C4[C@H]2C(=O)N(CCCO)[C@@H]3C1=O (stereo not given in full) | 2.06 | 1.3 | 1.23 | -0.965 | -0.162 | -0.281 | -0.564 | 0.157 | 0.197 | -2.41 (inactive) |
| C=CC[C@]1(C(=O)N2CCCCC2)N=C(c2ccc(OCCCO)cc2)O[C@H]1c1ccccc1 | 2.2 | 1.19 | 0.702 | 0.928 | 1.3 | -0.165 | 1.48 | -0.395 | 0.676 | -0.728 (inactive) |
| COC(=O)c1c(CC[C@@H](CO)NC(=O)N[C@@H](C)Cn2cc(C3(O)CCCCC3)nn2)oc(C(C)=O)c1C(=O)OC | 2.77 | 1.12 | -0.262 | 0.747 | 1.22 | 1.29 | -1 | 1.66 | 0.696 | 0.599 (inactive) |
| C#CCN(CC1=CCCCC1)[C@H](c1ccccc1Br)[C@@H](O)Cc1ccccc1 | 0.646 | -0.0173 | 1.98 | -0.671 | -0.688 | -1.05 | -1.27 | -0.955 | 0.665 | -0.688 (inactive) |
| C=C(/C(=C/C[C@@H](OC(C)=O)c1ccc(OCCO)cc1)c1cnc2ccccc2c1)C(C)C | 0.204 | 0.408 | 0.166 | -0.59 | 1.1 | 0.757 | 1.04 | 0.806 | 0.983 | -1.6 (inactive) |
| CCCC[C@@H]1C[C@H]1[C@@H](NC(=O)c1ccco1)c1ccc(Cl)cc1 | 1.26 | 1.2 | 0.998 | 0.939 | 0.0863 | -0.488 | 1.88 | -0.406 | 1.21 | 1.17 (inactive) |
| COCCOC(=O)N1C(=O)[C@@]2(c3cc(C#CCNC(N)=O)ccc31)[C@H](C(=O)NC[C@H](O)c1ccccc1)[C@H]1C(=O)O[C@H](c3ccccc3)[C@H](c3ccccc3)N1[C@@H]2c1ccccc1OCCO | 1.06 | 0.769 | 0.564 | 0.762 | 1.07 | 0.73 | -1.08 | 0.946 | 0.592 | -0.533 (inactive) |
| [N-]=[N+]=NCc1ccccc1C[C@@]1(C(=O)NCC(O)CO)N=C(c2ccc(OCCCO)cc2)O[C@@H]1c1ccccc1N=[N+]=[N-] (stereo not given in full) | 2.41 | 1.22 | 1.22 | 0.962 | 1.38 | 1.58 | -0.043 | -0.709 | 1.15 | -3.13 (inactive) |
| C=C(COC)/C(=C/C[C@@H](OC(C)=O)c1ccc(CO)o1)c1cnc2ccccc2c1 | 0.562 | 1.14 | -0.23 | 0.962 | 1.44 | 1.57 | -0.482 | 1.46 | 1.04 | -3.82 (inactive) |
| C=CCNC(=O)[C@H]1[C@@H]2C(=O)O[C@@H](c3ccccc3)[C@@H](c3ccccc3)N2[C@@H](c2ccccc2OCCO)[C@]12C(=O)Nc1ccc(C#CC3=CCCCC3)cc12 | 0.971 | 1.17 | 0.26 | 0.783 | 1.16 | 1.21 | -0.856 | 0.681 | 0.394 | -1.19 (inactive) |
| CN1C(=O)C2C=CC(C(O)c3cccs3)N(Nc3ccccc3)C2C1=O (stereo not given) | 0.803 | 1.16 | 0.251 | 0.024 | 0.492 | -0.294 | 0.0177 | 0.249 | 0.508 | -0.0014 (inactive) |
| CCOc1cc(C(O)C2C=CC3C(=O)N(c4ccccc4)C(=O)C3N2Nc2ccccc2)ccc1O (stereo not given) | 1.3 | 1.19 | 1.54 | 0.896 | 0.608 | -0.106 | -0.0767 | -0.231 | 0.471 | -1.15 (inactive) |
| O=C1OCCC/C=C\[C@H]2OC34C=CCN(Cc5ccccc5)C(=O)[C@H]3N(CCCCCCO)C(=O)[C@@H]4C12 (stereo not given in full) | 0.727 | -0.39 | 0.0123 | -1.98 | -1.61 | -0.929 | 1.59 | -1.55 | -0.513 | -1.76 (inactive) |
| COC(=O)c1c(CC[C@@H](CO)NC(=O)N2CCC[C@H]2Cn2cc(-c3ccccn3)nn2)oc(C(C)=O)c1C(=O)OC | 0.0014 | 0.282 | 0.16 | -0.975 | -0.0633 | 0.123 | -0.53 | 0.427 | 0.0776 | 0.793 (inactive) |
| C=C(CCCC)C(=O)CC[C@H](OC(=O)c1cccnc1)c1ccccc1OCCO | 0.984 | -0.513 | 0.0467 | -0.633 | 0.537 | 1.32 | 1.08 | 0.785 | 0.14 | -0.288 (inactive) |
| CCCC=C(CCC)[C@@H](NC(=O)Oc1ccc(F)cc1)c1ccc(C(=O)OC)cc1 | 0.421 | 1.15 | 0.401 | 0.906 | 0.746 | -0.161 | 2.89 | -0.186 | 1.09 | 0.516 (inactive) |
| [N-]=[N+]=NCc1ccccc1[C@@H]1OC(c2ccc(OCCCO)cc2)=N[C@]1(Cc1ccccc1N=[N+]=[N-])C(=O)N1CCOCC1 | 2.12 | 1.27 | 0.536 | 0.857 | 1.31 | 1.66 | 1.28 | -0.207 | 1.13 | -1.52 (inactive) |
| CN(C)C(=O)[C@]1(Cc2ccccc2CN=[N+]=[N-])N=C(c2ccc(OCCCO)cc2)O[C@@H]1c1ccccc1CN=[N+]=[N-] | 1.17 | 1.25 | 0.44 | 0.969 | 1.28 | 0.355 | 0.0653 | 1.06 | 1.09 | -0.554 (inactive) |
| COC(=O)[C@@]1(Cc2ccc(OC)cc2)[C@H]2c3cc(C(=O)N(C)C)n(Cc4cccc5ccccc45)c3C[C@H]2CN1C(=O)c1ccccc1 | 1.54 | 1.26 | 0.306 | 1.02 | 0.202 | -0.225 | -0.78 | 0.566 | 1.03 | 0.629 (inactive) |
| O=C1O[C@@H](c2ccccc2)[C@@H](c2ccccc2)N2[C@@H](c3ccccc3OCCO)[C@]3(C(=O)Nc4ccc(C#CC5=CCCCC5)cc43)[C@@H](C(=O)Nc3nc4ccccc4s3)[C@H]12 | 0.353 | 1.17 | 0.0358 | 0.843 | 1.12 | 0.885 | -2.22 | 0.781 | 0.622 | -0.959 (inactive) |
| CC(C)N1C(=O)[C@@]2(Cc3ccccc31)c1ccccc1C(=O)N(C1CCCCC1)[C@H]2c1ccc(CO)cc1 | -0.192 | 0.37 | -0.0723 | 0.193 | 1.33 | 0.254 | -0.958 | 0.958 | -0.01 | 1.11 (inactive) |
| [N-]=[N+]=Nc1ccccc1[C@H]1OC(c2ccc(OCCCO)cc2)=N[C@@]1(Cc1ccccc1)C(=O)O | 0.864 | 1.25 | 0.345 | 1.04 | 1.17 | 0.284 | 0.384 | 0.708 | 0.611 | -9.33 (active) |
| C=CCNC(=O)[C@H]1[C@@H]2C(=O)O[C@@H](c3ccccc3)[C@@H](c3ccccc3)N2[C@@H](c2ccc(O)cc2)[C@]12C(=O)N(C(=O)OCCOC)c1ccc(C#CCNC(N)=O)cc12 | 1.05 | 0.898 | 0.0197 | 0.0703 | 1.44 | 1.58 | -0.531 | 0.713 | 1.03 | -0.0822 (inactive) |
| COc1ccc(C(O)C2C=CC3C(=O)N(C)C(=O)C3N2N2CCCCC2)c2ccccc12 (stereo not given) | 1.4 | 1.26 | 0.921 | 1 | 0.829 | -0.372 | -0.364 | 0.174 | 1.27 | -0.129 (inactive) |
| [N-]=[N+]=Nc1ccccc1C[C@]1(C(N)=O)N=C(c2ccc(OCCCO)cc2)O[C@H]1c1ccccc1 | 2.45 | 1.2 | -0.155 | 1.01 | 0.371 | -0.768 | 0.518 | -0.364 | 1.23 | -1.53 (inactive) |
| Cc1ccc(S[C@]2(C(=O)NCCN3CCOCC3)CC(=O)N(Cc3ccccc3Cl)[C@@H]2c2ccc(CO)cc2)cc1 | 1.69 | -0.516 | 0.155 | -1.85 | 0.157 | -0.536 | -0.63 | -0.188 | 0.193 | 1.58 (inactive) |
| COc1ccc([Si](C)(C)[C@H]2[C@H](CC(=O)N3Cc4ccccc4C[C@H]3CO)O[C@@]3(C(=O)N(Cc4ccc(N5CCC5=O)cc4)c4ccccc43)[C@@H]2C)cc1 | 1.72 | 1.13 | 1.12 | 0.42 | 1.33 | 1.32 | 1.11 | 1.56 | 0.104 | 0.511 (inactive) |
| Cc1ccc(C(C)CC(O)C2C=CC3C(=O)N(C)C(=O)C3N2NC(=O)OC(C)(C)C)o1 (stereo not given) | 1.65 | 1.01 | 0.759 | 0.314 | 0.997 | 0.48 | -0.475 | 0.444 | 0.563 | -1.3 (inactive) |
